Reference: PubChem BioAssay (NCI)
Compounds without any hit were thinned out: in the full panel of roughly 83,000, 20% have a hit.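 Testing used 96-well plates and a 48-hour single-concentration exposure. Example: -40 means 40% of the starting cells died.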 Calls of active or inactive are those of the source. Rule for the calls: active = growth percent below 10; inactive = the rest.

How the values were obtained:
Assay in all cases: NCI-60 one-dose screen, 48 h (100 = growth as untreated, 0 = no growth, -100 = all killed)
Settings in all cases: 10 µM
K-562 leukemia = tested on: K-562 leukemia
MDA-MB-231 breast = tested on: MDA-MB-231 breast
RXF 393 renal = tested on: RXF 393 renal
SF-268 CNS = tested on: SF-268 CNS
SF-295 CNS = tested on: SF-295 CNS
SF-539 CNS = tested on: SF-539 CNS
UACC-257 melanoma = tested on: UACC-257 melanoma
M14 melanoma = tested on: M14 melanoma
HCT-15 colon = tested on: HCT-15 colon
HT29 colon = tested on: HT29 colon
SNB-75 CNS = tested on: SNB-75 CNS
SNB-19 CNS = tested on: SNB-19 CNS
U251 CNS = tested on: U251 CNS
PC-3 prostate = tested on: PC-3 prostate
SK-MEL-5 melanoma = tested on: SK-MEL-5 melanoma
UACC-62 melanoma = tested on: UACC-62 melanoma
LOX IMVI melanoma = tested on: LOX IMVI melanoma
SK-MEL-28 melanoma = tested on: SK-MEL-28 melanoma
SK-MEL-2 melanoma = tested on: SK-MEL-2 melanoma
MALME-3M melanoma = tested on: MALME-3M melanoma

Compound	growth (K-562 leukemia)	growth (MDA-MB-231 breast)	growth (RXF 393 renal)	growth (SF-268 CNS)	growth (SF-295 CNS)	growth (SF-539 CNS)	growth (UACC-257 melanoma)	growth (M14 melanoma)	growth (HCT-15 colon)	growth (HT29 colon)	growth (SNB-75 CNS)	growth (SNB-19 CNS)	growth (U251 CNS)	growth (PC-3 prostate)	growth (SK-MEL-5 melanoma)	growth (UACC-62 melanoma)	growth (LOX IMVI melanoma)	growth (SK-MEL-28 melanoma)	growth (SK-MEL-2 melanoma)	growth (MALME-3M melanoma)
Cc1nc2oc3ccccc3c(=O)c2cc1C(=O)NCc1ccccc1	13.1% (inactive)	87.9% (inactive)	113% (inactive)	83% (inactive)	43.2% (inactive)	93.4% (inactive)	68.1% (inactive)	45.9% (inactive)	70.2% (inactive)	94.1% (inactive)	80.9% (inactive)	84.9% (inactive)	64.7% (inactive)	90.9% (inactive)	81% (inactive)	31.1% (inactive)	55.9% (inactive)	78.5% (inactive)		
CCCCCCCCCCCC[n+]1ccc(C(N)=O)cc1	7.8% (active)	28.4% (inactive)	-23.4% (active)	22.1% (inactive)	33.6% (inactive)	8.16% (active)	29.6% (inactive)	10.8% (inactive)	87.3% (inactive)	5.01% (active)	-4.25% (active)	18.6% (inactive)	-3.1% (active)	-18.2% (active)	-6.99% (active)	29% (inactive)	25.6% (inactive)	57.8% (inactive)	30.9% (inactive)	
Clc1ccccc1N=Cc1ccc2c(c1)OCO2	87.1% (inactive)	94.4% (inactive)	106% (inactive)	107% (inactive)	102% (inactive)	112% (inactive)	104% (inactive)	103% (inactive)	100% (inactive)	96.3% (inactive)	95% (inactive)	105% (inactive)	94.9% (inactive)	107% (inactive)	107% (inactive)	103% (inactive)	98.9% (inactive)	110% (inactive)	108% (inactive)	
COc1cc2c(cc1OCCCN1CCN(c3ncnc4ccccc34)CC1)N=CC1CCCN1C2=O (centres undefined)	-24.8% (active)	-34.4% (active)		10.3% (inactive)	-20.9% (active)	-82.7% (active)		-46.8% (active)	1.25% (active)	12.3% (inactive)	-29.8% (active)	12% (inactive)	1.3% (active)	-53% (active)	-95.7% (active)	-91.8% (active)	-39.4% (active)	-9.59% (active)	6.33% (active)	-71.7% (active)
O=[N+]([O-])c1ccc(Oc2cccnc2)c([N+](=O)[O-])c1	16.1% (inactive)	94% (inactive)	63.9% (inactive)	97.5% (inactive)	104% (inactive)	75.7% (inactive)	63.6% (inactive)	84.9% (inactive)	53.1% (inactive)	-4.49% (active)	87.7% (inactive)	106% (inactive)	85.7% (inactive)	83.1% (inactive)	79.1% (inactive)	84.5% (inactive)	24.1% (inactive)	97.6% (inactive)		
COc1ccc2c(c1)C(=O)c1c-2c(OCCN(C)C)nc2ccccc12	10.2% (inactive)	67.8% (inactive)	49% (inactive)	26.6% (inactive)	18% (inactive)	45.9% (inactive)	36.2% (inactive)	30% (inactive)	20.5% (inactive)	12.2% (inactive)	47.2% (inactive)	42.9% (inactive)	21.1% (inactive)	47.2% (inactive)	37.4% (inactive)	52.4% (inactive)	-41.8% (active)	64.9% (inactive)		
O=C1OCC2=C1C(c1cccc(Cl)c1)c1cc3c(cc1N2CCO)OCO3 (centres undefined)	15.4% (inactive)	31.7% (inactive)	6.21% (active)	46.5% (inactive)	-4.59% (active)	-9.08% (active)	61% (inactive)	11% (inactive)	18.5% (inactive)	4.61% (active)	11.7% (inactive)	37.8% (inactive)		25.2% (inactive)	19% (inactive)	22.2% (inactive)	42.8% (inactive)	51.3% (inactive)		
c1ccc(C(NC2CC3CCC2C3)c2ccccc2)cc1 (centres undefined)	92.8% (inactive)	96.1% (inactive)	102% (inactive)	105% (inactive)	94.7% (inactive)	111% (inactive)	102% (inactive)	93.1% (inactive)	97.6% (inactive)	85.8% (inactive)	93.5% (inactive)	99% (inactive)	91.9% (inactive)	97.2% (inactive)	99.7% (inactive)	87.2% (inactive)	95.3% (inactive)	110% (inactive)	89.6% (inactive)	
COc1ccc(/C(=C2\O[C@@H]([C@H]3COC(C)(C)O3)[C@H]3OC(C)(C)O[C@@H]23)c2cc(OC)c(OC)c(OC)c2)cc1O	24.3% (inactive)	43.9% (inactive)	81.9% (inactive)	36.3% (inactive)	85.2% (inactive)	9.85% (active)	107% (inactive)	7.95% (active)	26.9% (inactive)	107% (inactive)	6.11% (active)	47.4% (inactive)	46.2% (inactive)	30.6% (inactive)	59.6% (inactive)	93.2% (inactive)	36.9% (inactive)	59.6% (inactive)	103% (inactive)	
COC(=O)c1c(-c2ccccc2)csc1NC(=O)c1c(-c2ccccc2)noc1C	18.5% (inactive)	59.2% (inactive)	38.8% (inactive)	36.5% (inactive)	43.8% (inactive)	33.2% (inactive)	45.5% (inactive)	52.3% (inactive)	14.5% (inactive)	7.12% (active)	48.1% (inactive)	43.9% (inactive)		32.5% (inactive)	32% (inactive)	48.3% (inactive)	-50% (active)	47.9% (inactive)	61.2% (inactive)	
O=C(Nc1ccncc1)C(=O)c1cn(S(=O)(=O)c2ccc(F)cc2)c2ccccc12	9.29% (active)	57.8% (inactive)	68.1% (inactive)	47.9% (inactive)	61.3% (inactive)	16.2% (inactive)	49.1% (inactive)	14% (inactive)	23.1% (inactive)	1.81% (active)	45% (inactive)	67.2% (inactive)	19.4% (inactive)	27.4% (inactive)	17.7% (inactive)	36.1% (inactive)	38.3% (inactive)	56.1% (inactive)	11.2% (inactive)	
Cc1cc(C)c2c(n1)sc1c(Nc3ccc(Cl)cc3)ncnc12	46.2% (inactive)	32.1% (inactive)	1.12% (active)	0.138% (active)	10.6% (inactive)	-49.5% (active)	20.3% (inactive)	-48.3% (active)	31% (inactive)	27.5% (inactive)	32.7% (inactive)	10.4% (inactive)	22.5% (inactive)	49.2% (inactive)	32.7% (inactive)	-11% (active)	-16.9% (active)	55.3% (inactive)	82.8% (inactive)	
COc1ccc(Cn2c(C(N)=O)cc3c2-c2nc(N)ncc2CCC3)cc1	107% (inactive)	88.9% (inactive)	102% (inactive)	96.8% (inactive)	98.3% (inactive)	95.8% (inactive)	102% (inactive)	96.7% (inactive)	91.1% (inactive)	93.2% (inactive)	97.2% (inactive)	102% (inactive)		99.3% (inactive)	98.7% (inactive)	95.4% (inactive)	107% (inactive)	99.2% (inactive)	105% (inactive)	
CN(C)CCOc1nc2ccccc2c2c1-c1ccc(Cl)cc1C2=O	-29.9% (active)	14.8% (inactive)	-35.6% (active)	-25.3% (active)	-27.9% (active)	-1.7% (active)	-68% (active)	-83.4% (active)	5.59% (active)	-33.8% (active)	-63.8% (active)	14.9% (inactive)	0.224% (active)	2.76% (active)	-91.6% (active)	-39.5% (active)	-37.1% (active)	-49.9% (active)	-9.67% (active)	
COc1cc(-c2cc(C(=O)N3CCN(C(=O)c4ccccc4NCc4ccco4)CC3)nc3cc(-c4ccccc4)nn23)cc(OC)c1OC	12.3% (inactive)	42.9% (inactive)	6.82% (active)	38.6% (inactive)	49.7% (inactive)	17.8% (inactive)	33.6% (inactive)	23.8% (inactive)	29.1% (inactive)	1.33% (active)	8.05% (active)	45.4% (inactive)	24.7% (inactive)	15.8% (inactive)	3.81% (active)	39.7% (inactive)	30% (inactive)	59.3% (inactive)	10.5% (inactive)	
CSc1cc(SC)ncn1	96.6% (inactive)	95.7% (inactive)	124% (inactive)	112% (inactive)	102% (inactive)	98.1% (inactive)	104% (inactive)	112% (inactive)	98.2% (inactive)	97.3% (inactive)	94.2% (inactive)	91% (inactive)	108% (inactive)	91% (inactive)	104% (inactive)	93.7% (inactive)	105% (inactive)	102% (inactive)	100% (inactive)	
O=C(O)C(SC(C(=O)O)c1ccccc1)c1ccccc1 (centres undefined)	98.6% (inactive)	115% (inactive)	106% (inactive)	106% (inactive)	115% (inactive)	115% (inactive)	104% (inactive)	109% (inactive)	99.8% (inactive)	103% (inactive)	85.6% (inactive)	104% (inactive)	98.8% (inactive)	105% (inactive)	111% (inactive)	95.5% (inactive)	99.4% (inactive)	102% (inactive)	103% (inactive)	
CCCCCCCCCCCCCCCCN(C(C)c1ccccc1)S(=O)(=O)c1ccc(OC)c(N)c1 (centres undefined)	89.9% (inactive)	122% (inactive)	131% (inactive)	108% (inactive)	116% (inactive)	116% (inactive)	108% (inactive)	115% (inactive)	115% (inactive)	100% (inactive)	91.5% (inactive)	120% (inactive)	100% (inactive)	101% (inactive)	109% (inactive)	103% (inactive)	91.7% (inactive)	109% (inactive)	120% (inactive)	
